# Laboratory results taken from PubChem BioAssay (NCATS).
# Values joined by “and” are separate entries in the source; they are usually repeats but may differ in a detail not shown here. Equal entries are not always repeated. Records with an inconclusive call do not appear. Active and inactive are the calls of the source. The call rests on the fitted dose curve; in most records, active means well fitted curve in the direction sought with a large enough effect; inconclusive means small, poorly fitted or top-dose-only effect, or another doubt; inactive means no such curve, though single readings can be large; an effect the other way counts as inactive or inconclusive.
# Assay: Quantitative highthroughput screen to assess conditional lethalithy of SEM cells grown in Human Plasma-Like Medium with dialyzed fetal bovine serum (HPLM+ds) (AID 1963882); further: nearly all actives have a fitted effect of over 35% in size; further: potency means the concentration at half of the fitted maximal effect
# Conditions: SEM B-ALL cells in HPLM+ds, CellTiter-Glo viability, 48 h; series mostly up to 45.8 µM; viability: at the top concentration
# Summary of the method: (§1)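 Each medium arm—HPLM with 10% dialyzed FBS, or RPMI1640 with 5 mM glucose and 10% untreated or dialyzed FBS—was screened against an 11-point, 3-fold compound titration for 48 h at 37 °C, with CellTiter-Glo luminescence as endpoint.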
Structure (SMILES),viability,Potency
Cc1cn([C@H]2C=C[C@@H](CO)O2)c(=O)[nH]c1=O,87.3% [at 92.2 µM] (inactive),
CC1(C)[C@H](C(=O)O)N2C(=O)C[C@H]2S1(=O)=O,103% (inactive),
CCCCOc1ccc(C(=O)Nc2ccc(F)cc2F)cc1,90.4% (inactive),
Nc1nc(Cl)nc2c1ncn2[C@H]1C[C@H](O)[C@@H](CO)O1,,105 nM (active)
CC[C@H](C)C(=O)O[C@H]1C[C@H](O)C=C2C=C[C@H](C)[C@H](CC[C@@H](O)C[C@@H](O)CC(=O)O)[C@H]21,87.1% (inactive),
C[C@@H](CN1CC(=O)NC(=O)C1)N1CC(=O)NC(=O)C1,,93.5 nM (active)
Nc1cccc2c1CN(C1CCC(=O)NC1=O)C2=O (stereo unspecified),88.9% [at 92.2 µM] (inactive),
CCn1cc(C(=O)O)c(=O)c2cc(F)c(N3CCNC(C)C3)c(F)c21 (stereo unspecified),99.2% (inactive),
OC(CN1CCC(Cc2ccc(F)cc2)CC1)c1ccc(Cl)cc1 (stereo unspecified),101% (inactive),
Cc1nnc(C(=O)NC(C)(C)c2nc(C(=O)NCc3ccc(F)cc3)c(O)c(=O)n2C)o1,117% (inactive),
Clc1cccc(Cl)c1NC1=NCCN1,104% (inactive),
CC(C)Nc1cc(C(F)(F)F)cc2nc(NC(=O)c3cccnc3)nn12,,1320 nM (active)

# Assay: Quantitative highthroughput screen to assess conditional lethalithy of SEM cells grown in RPMI1640 with unreated serum (RPMI+s) (AID 1963883); further: nearly all actives have a fitted effect of over 35% in size; further: potency means the concentration at half of the fitted maximal effect;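 on viability: 100% = DMSO wells and 0% = empty wells without cells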
# Conditions: SEM B-ALL cells, CellTiter-Glo viability, 48 h; series mostly up to 45.8 µM; viability: at the top concentration
# Summary of the method: as §1
Structure (SMILES),viability,Potency
Cc1cn([C@H]2C=C[C@@H](CO)O2)c(=O)[nH]c1=O,94% [at 92.2 µM] (inactive),
CC1(C)[C@H](C(=O)O)N2C(=O)C[C@H]2S1(=O)=O,99.4% (inactive),
Nc1nc(Cl)nc2c1ncn2[C@H]1C[C@H](O)[C@@H](CO)O1,,105 nM (active)
CC[C@H](C)C(=O)O[C@H]1C[C@H](O)C=C2C=C[C@H](C)[C@H](CC[C@@H](O)C[C@@H](O)CC(=O)O)[C@H]21,103% (inactive),
C[C@@H](CN1CC(=O)NC(=O)C1)N1CC(=O)NC(=O)C1,,66.2 nM (active)
CCn1cc(C(=O)O)c(=O)c2cc(F)c(N3CCNC(C)C3)c(F)c21 (stereo unspecified),89.4% (inactive),
OC(CN1CCC(Cc2ccc(F)cc2)CC1)c1ccc(Cl)cc1 (stereo unspecified),95% (inactive),
Cc1nnc(C(=O)NC(C)(C)c2nc(C(=O)NCc3ccc(F)cc3)c(O)c(=O)n2C)o1,115% (inactive),
Clc1cccc(Cl)c1NC1=NCCN1,96.7% (inactive),
CC(C)Nc1cc(C(F)(F)F)cc2nc(NC(=O)c3cccnc3)nn12,,1180 nM (active)
COc1ccccc1OCC(O)CN1CCN(CC(=O)Nc2c(C)cccc2C)CC1 (stereo unspecified),93.5% (inactive),
CCC1(C)CC(=O)NC1=O (stereo unspecified),74.1% (inactive),

# Assay: Quantitative highthroughput screen to assess conditional lethalithy of SEM cells grown in RPMI1640 with dialyzed fetal bovine serum (RPMI+ds) (AID 1963884); further: nearly all actives have a fitted effect of over 35% in size; further: potency means the concentration at half of the fitted maximal effect;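 on viability: 100% = DMSO control wells and 0% = empty wells without cells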
# Conditions: SEM B-ALL cells, RPMI+dialyzed FBS, CellTiter-Glo viability, 48 h; series mostly up to 45.8 µM; viability: at the top concentration
# Summary of the method: as §1
Structure (SMILES),viability,Potency
CC1(C)[C@H](C(=O)O)N2C(=O)C[C@H]2S1(=O)=O,104% (inactive),
CCCCOc1ccc(C(=O)Nc2ccc(F)cc2F)cc1,85.8% (inactive),
CN(c1nccc(=O)[nH]1)C1CCN(c2nc3ccccc3n2Cc2ccc(F)cc2)CC1,89.9% (inactive),
Nc1nc(Cl)nc2c1ncn2[C@H]1C[C@H](O)[C@@H](CO)O1,,66.2 nM (active)
CC[C@H](C)C(=O)O[C@H]1C[C@H](O)C=C2C=C[C@H](C)[C@H](CC[C@@H](O)C[C@@H](O)CC(=O)O)[C@H]21,75.7% (inactive),
C[C@@H](CN1CC(=O)NC(=O)C1)N1CC(=O)NC(=O)C1,,74.3 nM (active)
Nc1cccc2c1CN(C1CCC(=O)NC1=O)C2=O (stereo unspecified),85.6% [at 92.2 µM] (inactive),
CCn1cc(C(=O)O)c(=O)c2cc(F)c(N3CCNC(C)C3)c(F)c21 (stereo unspecified),102% (inactive),
OC(CN1CCC(Cc2ccc(F)cc2)CC1)c1ccc(Cl)cc1 (stereo unspecified),100% (inactive),
Cc1nnc(C(=O)NC(C)(C)c2nc(C(=O)NCc3ccc(F)cc3)c(O)c(=O)n2C)o1,112% (inactive),
Clc1cccc(Cl)c1NC1=NCCN1,119% (inactive),
CC(C)Nc1cc(C(F)(F)F)cc2nc(NC(=O)c3cccnc3)nn12,,1180 nM (active)
COc1ccccc1OCC(O)CN1CCN(CC(=O)Nc2c(C)cccc2C)CC1 (stereo unspecified),98.6% (inactive),
CCC1(C)CC(=O)NC1=O (stereo unspecified),71.6% (inactive),

# Assay: Cellular viability qHTS for adrenocortical cancer (ACC) cell line SW-13 (AID 1963989);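 further: cells grown in serum-free medium with ITS supplement; on the % scale 0 is the no-effect control and ±100 the full control effect; nearly all actives have a fitted effect of over 65% in size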
# Conditions: SW-13 ACC cells viability, CellTiter-Glo, 48 h; activity (max response): active compounds read low
# Summary of the method: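 SW-13 cells in ITS-supplemented serum-free DMEM were plated overnight, then exposed for 48 h at 37C to compound titrations (up to 46 uM final). Viability was read by CellTiter-Glo luminescence; four-parameter logistic fits gave IC50 and efficacy.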
row,Structure (SMILES),activity (max response)
1,Cc1cn([C@H]2C=C[C@@H](CO)O2)c(=O)[nH]c1=O,4.28% (inactive)
2,CC1(C)[C@H](C(=O)O)N2C(=O)C[C@H]2S1(=O)=O,9.85% (inactive)
3,CCCCOc1ccc(C(=O)Nc2ccc(F)cc2F)cc1,-9.55% (inactive)
4,CC[C@H](C)C(=O)O[C@H]1C[C@H](O)C=C2C=C[C@H](C)[C@H](CC[C@@H](O)C[C@@H](O)CC(=O)O)[C@H]21,-19.4% (inactive)
5,C[C@@H](CN1CC(=O)NC(=O)C1)N1CC(=O)NC(=O)C1,3.22% (inactive) and 6.64% (inactive)
6,Nc1cccc2c1CN(C1CCC(=O)NC1=O)C2=O (stereo unspecified),-7.43% (inactive)
7,CCn1cc(C(=O)O)c(=O)c2cc(F)c(N3CCNC(C)C3)c(F)c21 (stereo unspecified),-4.05% (inactive) and -10.4% (inactive)
8,OC(CN1CCC(Cc2ccc(F)cc2)CC1)c1ccc(Cl)cc1 (stereo unspecified),-8.69% (inactive)
9,Cc1nnc(C(=O)NC(C)(C)c2nc(C(=O)NCc3ccc(F)cc3)c(O)c(=O)n2C)o1,8% (inactive) and 11.5% (inactive)
10,Clc1cccc(Cl)c1NC1=NCCN1,13.1% (inactive)
11,CC(C)Nc1cc(C(F)(F)F)cc2nc(NC(=O)c3cccnc3)nn12,-12.5% (inactive)
12,COc1ccccc1OCC(O)CN1CCN(CC(=O)Nc2c(C)cccc2C)CC1 (stereo unspecified),1.47% (inactive) and 6.99% (inactive)
13,CCC1(C)CC(=O)NC1=O (stereo unspecified),14.5% (inactive) and 4.04% (inactive)
